Assay results taken from PubChem BioAssay AID624441 (Broad Institute, 2012).
Calls of active or inactive are those of the source.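 Rule for the calls: active = activation curve reaches 40% at a concentration no higher than the top valid dose tested; inactive = signal falling instead of rising, plus the rest.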

assay: cellular ROS inducers, fluorescent dye readout – U2OS cells, fluorescence, dry powder, dose response (AID 624441); settings: U2OS ROS induction, H2DCF-DA fluorescence, stronger effect = higher value; at 19.5 µM unless noted

| Compound | max activation |
| --- | --- |
| O=C(Nc1nc(SCc2ccccc2)ns1)C1CCC1 | 11.4% (inactive) |
| Cc1cccc(CSc2nsc(N)n2)c1 | 19.3% [at 1.2 µM] (inactive) |
| Cc1ccccc1CSc1nsc(N)n1 | 36.4% [at 5 µM] (inactive) |
| Nc1nc(SCc2ccccc2)ns1 | 18.5% [at 0.3 µM] (inactive) |
| Cc1ccccc1CSc1n[nH]c(N)n1 | 26% [at 0.0195 µM] (inactive) |
| Nc1nc(S(=O)(=O)Cc2ccccc2)ns1 | 20.7% [at 0.0195 µM] (inactive) |
| Nc1nc(SCc2ccc(Cl)cc2Cl)ns1 | 43.7% (inactive) |
| Nc1nc(SCc2ccc(F)cc2)ns1 | 27% (inactive) |
| Cc1ccccc1CSc1nnc(N)s1 | 9.38% (inactive) |
| O=C(Nc1ccccc1)Nc1nc(SCc2ccccc2)ns1 | -12% [at 10 µM] (inactive) |
| O=C(Nc1nc(SCc2ccccc2)ns1)C1CC=CCC1 (configuration not stated) | 33.9% [at 38 µM] (inactive) |
| Nc1nc(SCc2ccccc2Cl)ns1 | 15.6% [at 0.0001 µM] (inactive) |
